From paper PMC12136788
The full ranking holds about 24,000 sequences; the median of “enrichment r” is about 0.99, and the highest 2% start at about 3.7. What follows is part of a selection rich in the highest values, with near analogues and random picks from the rest.

T1: UNK ZnF1-3 (human, UniProt Q9C0B0 31-174)
T1 sequence: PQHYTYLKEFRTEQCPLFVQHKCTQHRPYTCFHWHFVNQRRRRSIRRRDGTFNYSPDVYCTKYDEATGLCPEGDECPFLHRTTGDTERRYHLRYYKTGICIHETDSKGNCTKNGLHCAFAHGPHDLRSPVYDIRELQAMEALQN

B1: chr11:4127340:4127341:+_ENSG00000167325_ENST00000300738|hu_mus|hu_hu_hu_mus_False|28_38 (ssRNA)
RNA: GGGAGUUCUACAGUCCGACGAUCGGCAUAGUCAGGGUGCUUCGUGGUCAAGGUCGCGGCUGUCUCAGCAGCCAGGGUGUCCAGUUCCACUGUGGUGACCCCACUGUACAAGCCUUGGAUUACUUUCAUGGUGAUCUGAGCAGGCAACAGAGGAUUGAGCAUCA
B2: chr2:202488911:202488912:-_ENSG00000155755_ENST00000286196|hu_mus|hu_hu_hu_mus_False|58_68 (ssRNA)
RNA: GGGAGUUCUACAGUCCGACGAUCAUUGAAACAUUUUUCAUAAUCUCCAGUAGCAUUUCAGCAUUAUUAAUCAAAAAAUCUAUUACAAAUACAUGUAUCUUAUAAAAAUACACUUAAAAACACGAGUGGGGAGCGCAGGCGCCACAACAGAGGAUUGAGCAUCA
B3: chr2:202488911:202488912:-_ENSG00000155755_ENST00000286196|hu_mus|hu_hu_hu_mus_False|18_68 (ssRNA)
RNA: GGGAGUUCUACAGUCCGACGAUCAUUGAAACAUUUUUCAUAAUCUCCAGUAGCAUUUCAGCAUUAUUAAUCAAAAACUCAAUUGUAAAUACAUGUAUCUUAUAAAAAUACACUUAAAUUUAAAAACGGGGAGCGCAGGCGCCACAACAGAGGAUUGAGCAUCA
B4: chr2:202488911:202488912:-_ENSG00000155755_ENST00000286196|hu_mus|hu_hu_hu_mus_False|18_78 (ssRNA)
RNA: GGGAGUUCUACAGUCCGACGAUCAUUGAAACAUUUUUCAUAAUCUCCAGUAGCAUUCAGUAUUAUAGUAACAAAAGCUCAAUUGUAAAUACAUGUAUCUUAUAAAAAUACACUUAAAUUUAAAAACGGGGAGCGCAGGCGCCACAACAGAGGAUUGAGCAUCA
B5: chr15:96529919:96529920:-_ENSMUSG00000022462_ENSMUST00000023099|mus_hu|FALSE|FALSE (ssRNA)
RNA: GGGAGUUCUACAGUCCGACGAUCUCUCUAUUCUCACGCAGACGUCUUCAGUGGGUUUCUCUCAGUCAAAUACAAAUCAUAAAAAACAAACAAAAAAUUUCCCCAAAUCCAACAACAGGCAGGAAAAAUAAUUUUAAUAAAAAACAACAGAGGAUUGAGCAUCA
B6: chr4:24541891:24541892:-_ENSG00000109606_ENST00000336812|perfect_dup|FALSE|FALSE (ssRNA)
RNA: GGGAGUUCUACAGUCCGACGAUCGGAUCCCAAUUCAGUCAGAUCUCCAUCAUCAUUUAAAGCAGCCAAAUAAUUCAAAAGUUCUAGGGCUCUCAUCAGAGUUUCAGGAGCUGGUGGGUCCAUAAAAUCAAAGUGUACCAAGUCCAACAGAGGAUUGAGCAUCA
B7: chr17:62500844:62500845:-_ENSG00000108654_ENST00000583239|hu_hu|FALSE|FALSE (ssRNA)
RNA: GGGAGUUCUACAGUCCGACGAUCCUUGAUAAAAAUUCUUCUCAAAUUUAGGCAGCUCAUCAAGAUUCCACUUCUUUUUAACUAAUUUCUCCCCAGGGUUUCCAAACUUCUUUCCAGAUAAGGGCCCUGCCCUACUUCCUCCAACAACAGAGGAUUGAGCAUCA

target: T1, UNK ZnF1-3; assay: nsRBNS (natural sequence RNA bind-n-seq); RBNS binding buffer (assumed for nsRBNS): 25 mM Tris pH 7.5, 150 mM KCl, 3 mM MgCl2, 0.01% Triton X-100, 500 ug/ml BSA, 20 U/ml SUPERase-In, 4 C; UNK is unkempt and MSI1 is Musashi-1; names of the RNAs are library labels; protein concentration not given here; high values mean tight binding

Going from B1 to B2, the binding signal rises from 1.08 enrichment R to 14 enrichment R.

Going from B3 to B4, the binding signal falls from 7.64 enrichment R to 5.43 enrichment R.

Compared with B5, B6 is lower in binding signal: 3.81 enrichment R for the first, 1.58 enrichment R for the second.

Binder B7 has a binding signal of 1.55 enrichment R.
